Test results taken from PubChem BioAssay (NCATS).
Inconclusive results are not listed. The source made the active and inactive calls. The call rests on the fitted dose curve; in most records, active means well fitted curve in the direction sought with a large enough effect; inconclusive means small, poorly fitted or top-dose-only effect, or another doubt; inactive means no such curve, though single readings can be large; an effect the other way counts as inactive or inconclusive.

test: qHTS for Inhibitors of Plasmodium falciparum (DD2) proliferation (AID 504314);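 further: parasite DNA measured by SYBR Green fluorescence after red cell lysis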; details: P. falciparum Dd2 in erythrocytes, SYBR Green growth, 72 h; series mostly up to 1.12 µM
Summary of the method: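 Parasite proliferation measured as SYBR Green signal from Plasmodium DNA, mature erythrocytes lacking DNA. 72 h incubation, 37C; activity scaled between vehicle and 0.29 uM artemisinin, with correction from vehicle-only plates.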

Potency, inactive:
COC(=O)C1=C(C(=O)OC)[C@@H]2Nc3ccccc3[C@@]23C[C@@H](C(=O)OC)N(S(=O)(=O)c2cccs2)C3=N1, COCCN1C=C2C(=O)C(C)(OC(=O)CCC(=O)OC)C(=O)C=C2C=C1C1CC1 (stereo unspecified), CCOC(=O)CN1C(=O)N[C@@H](CCc2ccccc2)C(C(=O)OC)=C1C, CC(C)(C)OC(=O)NCCCC1=CC2=CC(=O)C(C)(OC(=O)c3cccs3)C(=O)C2=CO1 (stereo unspecified), COC(=O)C1=C(C(=O)OC)[C@@H]2N(Cc3ccccc3)c3ccccc3[C@@]23CCC(=O)N(CC2CCCCC2)C3=N1, COC(=O)[C@H]1[C@@H](C)N(Cc2ccccc2)C(=O)N[C@H]1c1cccc(C(F)(F)F)c1, CC1(OC(=O)C2CCCC2)C(=O)C=C2C=C(c3ccsc3)N(c3ccc(CO)cc3)C=C2C1=O (stereo unspecified), COC(=O)N[C@@H](c1cccc(C)c1)C(C(C)=O)C(=O)OC (stereo partly specified), COC(=O)CCC(=O)OC1(C)C(=O)C=C2C=C(C3CC3)N(CC3CC3)C=C2C1=O (stereo unspecified), COC(=O)C1=C(C(=O)OC)[C@@H]2Nc3ccccc3[C@@]23C[C@@H](C(=O)OC)N(C(=O)c2ccc(Br)cc2)C3=N1, CCCCC1=CC2=CC(=O)C(C)(OC(=O)CC)C(=O)C2=CN1c1ccccc1 (stereo unspecified), CCN(CC)CCCN1C=C2C(=O)C(C)(OC(=O)CCC(=O)OC)C(=O)C(Br)=C2C=C1c1ccc(OC)cc1 (stereo unspecified), C=CC1=C2C=C(C3CC3)N(Cc3ccco3)C=C2C(=O)C(C)(OC(=O)c2ccco2)C1=O (stereo unspecified), CC#CCN1c2ccccc2[C@]23C[C@@H](C(=O)OC)N(C(C)=O)C2=NC(C(=O)OC)=C(C(=O)OC)[C@H]13, CCCCC1=CC2=C(c3ccco3)C(=O)C(C)(OC(=O)c3ccc(OC)cc3)C(=O)C2=CN1CCc1c[nH]c2ccccc12 (stereo unspecified), C=CCN1c2ccccc2[C@]23C[C@@H](C(=O)OC)N(C(C)=O)C2=NC(C(=O)OC)=C(C(=O)OC)[C@H]13, CCOC(=O)CN1C(=O)N[C@@H](CCc2ccccc2)[C@@H](C(=O)OC)[C@H]1C, CCN1C(=O)N[C@@H](c2cccc(F)c2)C(C(C)=O)=C1C, COc1cccc([C@@H]2Oc3ccc(Br)cc3C(=O)[C@@H]2OC(=O)Nc2cc(OC)c(OC)c(OC)c2)c1, C=CCN1c2ccccc2[C@]23C[C@@H](C(=O)OC)N(C(=O)COCc4ccccc4)C2=NC(C(=O)OC)=C(C(=O)OC)[C@H]13, COC(=O)CCC(=O)OC1(C)C(=O)C=C2C=C(C3CC3)N(CCN3CCOCC3)C=C2C1=O (stereo unspecified), CCCCC1=CC2=C(c3ccco3)C(=O)C(C)(OC(=O)c3ccc(OC)cc3)C(=O)C2=CN1C1CCCC1 (stereo unspecified), CC[C@@H](C)CN1C(=O)N[C@@H](c2ccccc2)C(C(C)=O)=C1C, CCN1C(=O)N[C@@H](c2cccs2)C(C(C)=O)=C1C, COC(=O)[C@@]1(C=C2c3ccc(F)cc3[C@@H](OC)[C@@H]2C)[C@@H]2CC=C[C@@H]21, COC(=O)C1=C(C(=O)OC)[C@@H]2N(C)c3ccccc3[C@@]23C[C@@H](CO)N(C(=O)c2cc(C)oc2C)C3=N1, COC/C=C/C1=CC2=CC(=O)C(C)(OC(=O)c3cnc4ccccc4n3)C(=O)C2=CN1CCOC (stereo unspecified), COC(=O)C1=C(C)N(Cc2ccco2)C(=O)N[C@@H]1c1ccco1, CC(C)(C)N1C(=O)[C@@H]2[C@H]3[C@H](O)[C@H](O)CC(=NOCc4ccccc4)[C@H]3CC[C@H]2C1=O, COC(=O)CCCC1=CC2=C(c3ccccc3)C(=O)C(C)(OC(=O)C3CCCC3)C(=O)C2=CN1Cc1ccccc1 (stereo unspecified), COC(=O)C1=C(C(=O)OC)[C@@H]2N(C)c3ccc(OC)cc3[C@@]23C[C@@H](C(=O)OC)N(C(C)=O)C3=N1, CCCCC1=CC2=CC(=O)C(C)(OC(=O)CC)C(=O)C2=CN1CCCN(CC)CC (stereo unspecified), C=CCOC(=O)N[C@H](C(C(=O)OC)=C(C)NCc1ccccc1)c1ccc(C)cc1, CCN1C(=O)N[C@@H](c2cccc(C(F)(F)F)c2)C(C(=O)OC)=C1C, COC(=O)CCCC1=CC2=CC(=O)C(C)(OC(=O)c3cccs3)C(=O)C2=CN1Cc1ccccc1 (stereo unspecified), COC/C=C/C1=CC2=CC(=O)C(C)(OC(=O)c3cnc4ccccc4n3)C(=O)C2=CN1C1CCCC1 (stereo unspecified), COC(=O)CCCC1=CC2=CC(=O)C(C)(OC(=O)CCc3ccccc3)C(=O)C2=CO1 (stereo unspecified), CCN1C(=O)N[C@@H](c2cccs2)C(C(=O)OC)=C1C, CCCCC1=CC2=CC(=O)C(C)(OC(=O)CC)C(=O)C2=CN1Cc1ccccc1 (stereo unspecified)

test: qHTS for Inhibitors of Plasmodium falciparum (GB4) proliferation (AID 504315); further: nearly all actives have a fitted effect of over 50% in size; details: P. falciparum GB4 in erythrocytes, SYBR Green DNA, 72 h; series mostly up to 6.7 µM
Summary of the method: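 Parasite growth measured as SYBR Green DNA fluorescence (ex 485, em 535 nm) after overnight lysis following 72 h culture at 37 °C, 0.3% parasitemia, 2.5% hematocrit. Values normalized against DMSO and 0.29 uM artemisinin controls, with plate-stack correction.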

Potency, inactive:
COC(=O)C1=C(C(=O)OC)[C@@H]2Nc3ccccc3[C@@]23C[C@@H](C(=O)OC)N(S(=O)(=O)c2cccs2)C3=N1, CCOC(=O)CN1C(=O)N[C@@H](CCc2ccccc2)C(C(=O)OC)=C1C, CC(C)(C)OC(=O)NCCCC1=CC2=CC(=O)C(C)(OC(=O)c3cccs3)C(=O)C2=CO1 (stereo unspecified), COC(=O)C1=C(C(=O)OC)[C@@H]2N(Cc3ccccc3)c3ccccc3[C@@]23CCC(=O)N(CC2CCCCC2)C3=N1, COC(=O)[C@H]1[C@@H](C)N(Cc2ccccc2)C(=O)N[C@H]1c1cccc(C(F)(F)F)c1, CC1(OC(=O)C2CCCC2)C(=O)C=C2C=C(c3ccsc3)N(c3ccc(CO)cc3)C=C2C1=O (stereo unspecified), COC(=O)N[C@@H](c1cccc(C)c1)C(C(C)=O)C(=O)OC (stereo partly specified), COC(=O)C1=C(C(=O)OC)[C@@H]2Nc3ccccc3[C@@]23C[C@@H](C(=O)OC)N(C(=O)c2ccc(Br)cc2)C3=N1, CCCCC1=CC2=CC(=O)C(C)(OC(=O)CC)C(=O)C2=CN1c1ccccc1 (stereo unspecified), CCN(CC)CCCN1C=C2C(=O)C(C)(OC(=O)CCC(=O)OC)C(=O)C(Br)=C2C=C1c1ccc(OC)cc1 (stereo unspecified), C=CC1=C2C=C(C3CC3)N(Cc3ccco3)C=C2C(=O)C(C)(OC(=O)c2ccco2)C1=O (stereo unspecified), CC#CCN1c2ccccc2[C@]23C[C@@H](C(=O)OC)N(C(C)=O)C2=NC(C(=O)OC)=C(C(=O)OC)[C@H]13, CCCCC1=CC2=C(c3ccco3)C(=O)C(C)(OC(=O)c3ccc(OC)cc3)C(=O)C2=CN1CCc1c[nH]c2ccccc12 (stereo unspecified), C=CCN1c2ccccc2[C@]23C[C@@H](C(=O)OC)N(C(C)=O)C2=NC(C(=O)OC)=C(C(=O)OC)[C@H]13, CCOC(=O)CN1C(=O)N[C@@H](CCc2ccccc2)[C@@H](C(=O)OC)[C@H]1C, CCN1C(=O)N[C@@H](c2cccc(F)c2)C(C(C)=O)=C1C, COc1cccc([C@@H]2Oc3ccc(Br)cc3C(=O)[C@@H]2OC(=O)Nc2cc(OC)c(OC)c(OC)c2)c1, C=CCN1c2ccccc2[C@]23C[C@@H](C(=O)OC)N(C(=O)COCc4ccccc4)C2=NC(C(=O)OC)=C(C(=O)OC)[C@H]13, COC(=O)CCC(=O)OC1(C)C(=O)C=C2C=C(C3CC3)N(CCN3CCOCC3)C=C2C1=O (stereo unspecified), CCCCC1=CC2=C(c3ccco3)C(=O)C(C)(OC(=O)c3ccc(OC)cc3)C(=O)C2=CN1C1CCCC1 (stereo unspecified), CC[C@@H](C)CN1C(=O)N[C@@H](c2ccccc2)C(C(C)=O)=C1C, CCN1C(=O)N[C@@H](c2cccs2)C(C(C)=O)=C1C, COC(=O)[C@@]1(C=C2c3ccc(F)cc3[C@@H](OC)[C@@H]2C)[C@@H]2CC=C[C@@H]21, COC(=O)C1=C(C(=O)OC)[C@@H]2N(C)c3ccccc3[C@@]23C[C@@H](CO)N(C(=O)c2cc(C)oc2C)C3=N1, COC/C=C/C1=CC2=CC(=O)C(C)(OC(=O)c3cnc4ccccc4n3)C(=O)C2=CN1CCOC (stereo unspecified), COC(=O)C1=C(C)N(Cc2ccco2)C(=O)N[C@@H]1c1ccco1, CC(C)(C)N1C(=O)[C@@H]2[C@H]3[C@H](O)[C@H](O)CC(=NOCc4ccccc4)[C@H]3CC[C@H]2C1=O, COC(=O)CCCC1=CC2=C(c3ccccc3)C(=O)C(C)(OC(=O)C3CCCC3)C(=O)C2=CN1Cc1ccccc1 (stereo unspecified), COC(=O)C1=C(C(=O)OC)[C@@H]2N(C)c3ccc(OC)cc3[C@@]23C[C@@H](C(=O)OC)N(C(C)=O)C3=N1, CCCCC1=CC2=CC(=O)C(C)(OC(=O)CC)C(=O)C2=CN1CCCN(CC)CC (stereo unspecified), C=CCOC(=O)N[C@H](C(C(=O)OC)=C(C)NCc1ccccc1)c1ccc(C)cc1, CCN1C(=O)N[C@@H](c2cccc(C(F)(F)F)c2)C(C(=O)OC)=C1C, COC(=O)CCCC1=CC2=CC(=O)C(C)(OC(=O)c3cccs3)C(=O)C2=CN1Cc1ccccc1 (stereo unspecified), COC/C=C/C1=CC2=CC(=O)C(C)(OC(=O)c3cnc4ccccc4n3)C(=O)C2=CN1C1CCCC1 (stereo unspecified), COC(=O)CCCC1=CC2=CC(=O)C(C)(OC(=O)CCc3ccccc3)C(=O)C2=CO1 (stereo unspecified), CCN1C(=O)N[C@@H](c2cccs2)C(C(=O)OC)=C1C, CCCCC1=CC2=CC(=O)C(C)(OC(=O)CC)C(=O)C2=CN1Cc1ccccc1 (stereo unspecified)
